# Screening data as filed in PubChem.
# This is a sample that favours compounds with a hit; in the whole collection about 3.7% have one here.
# BoNT F protease: BoNT/F light chain protease inhibitors, primary screen, biochemical, flow cytometry, MLPCN library; AID 588497, 2011; Botulinum neurotoxin type F light chain protease (Clostridium botulinum); Multiplex microsphere protease cleavage assay; 360,000 tested, 0.22% active; inhibition, % at 10 µM; in the data active = inhibition above about 35%, passing the limit was not always enough; inconclusive = no clear call, values can overlap the other calls
# Autofluor counter: compound fluorescence in toxin protease inhibitor counterscreen | compound autofluorescence counterscreen, microsphere flow cytometry; hits give high values | fluorescence intensity (test concentration not listed) | 360,000 tested, 3.1% active | AID 624483; in the data active = fluorescence intensity above about 16000; inconclusive = no clear call, values can overlap the other calls
# BoNT A protease: BoNT/A light chain protease inhibitors, primary screen, biochemical, flow cytometry, MLPCN library. multiplex microsphere protease substrate cleavage. inhibition, % at 10 µM. 360,000 tested, 0.17% active
# MazEF act: activators of E. coli MazEF toxin-antitoxin RNase, primary screen, biochemical, fluorescence, uHTS | Endoribonuclease toxin MazF (Escherichia coli (strain K12)), P0AE70 | FAM/BHQ RNA-DNA oligo cleavage fluorescence, 5 h | activation, % at 20 µM | 350,000 tested, 0.32% active | AID 504720, 2011; in the data active = activation above about 50%
# Anthrax LF prot: Bacillus anthracis LF protease inhibitors, primary screen, biochemical, multiplex microsphere, MLPCN library; Lethal factor (Bacillus anthracis), P15917; multiplex microsphere protease cleavage assay; inhibition, % at 10 µM; 360,000 tested, 0.12% active; AID 588501, 2011
# Target sequence (P15917 whole entry, looked up): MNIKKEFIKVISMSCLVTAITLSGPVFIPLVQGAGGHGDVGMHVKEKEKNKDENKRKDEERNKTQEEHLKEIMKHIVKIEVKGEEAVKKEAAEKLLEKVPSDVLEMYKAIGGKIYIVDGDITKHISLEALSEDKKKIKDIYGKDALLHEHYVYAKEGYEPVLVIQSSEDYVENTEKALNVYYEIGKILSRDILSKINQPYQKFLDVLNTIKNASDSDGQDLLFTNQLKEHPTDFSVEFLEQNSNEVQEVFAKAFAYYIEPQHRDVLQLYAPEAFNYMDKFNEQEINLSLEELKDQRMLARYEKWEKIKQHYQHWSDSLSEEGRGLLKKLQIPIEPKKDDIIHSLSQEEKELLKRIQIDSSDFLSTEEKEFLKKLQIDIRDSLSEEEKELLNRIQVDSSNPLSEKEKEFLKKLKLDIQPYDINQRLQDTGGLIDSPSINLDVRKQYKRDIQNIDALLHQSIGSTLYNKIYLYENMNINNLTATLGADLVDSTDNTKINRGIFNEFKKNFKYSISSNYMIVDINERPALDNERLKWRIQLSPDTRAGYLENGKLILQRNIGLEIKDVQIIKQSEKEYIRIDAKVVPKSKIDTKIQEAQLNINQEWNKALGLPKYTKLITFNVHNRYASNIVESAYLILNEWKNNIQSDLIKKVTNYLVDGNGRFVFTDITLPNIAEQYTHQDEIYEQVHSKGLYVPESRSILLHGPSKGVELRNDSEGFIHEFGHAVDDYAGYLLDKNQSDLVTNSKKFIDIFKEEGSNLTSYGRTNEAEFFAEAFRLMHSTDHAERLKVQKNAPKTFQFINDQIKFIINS
# A number is an active result; – = inactive; ? = inconclusive; · = no result shown; + = active, no number. Rule as the data show it, unless noted: active = inhibition above about 30%; inconclusive = no clear call, values can overlap the other calls; inactive = below that.
SMILES,BoNT F protease,Autofluor counter,BoNT A protease,MazEF act,Anthrax LF prot
COc1ccc(NC(=O)Cc2c(Cl)cccc2Cl)cn1,–,–,–,–,–
O=C(Nc1ccc(Cl)c(Cl)c1)c1ccccc1,–,–,–,–,–
CCN1CCN(c2ccc(NC(=O)c3ccc4c(c3)OCO4)cc2)CC1,–,16331,–,–,–
C#CCOC(=O)Nc1cccn(Cc2c(Cl)cccc2Cl)c1=O,–,16958,–,–,–
COc1ccc(C(=O)NNC(=O)CSc2nnc(COc3ccc4ccccc4c3)n2C)cc1,–,–,–,–,–
COc1ccc(/C=C/C(=O)OCC(=O)Nc2ccc3[nH]c(=O)[nH]c3c2)cc1OC,–,–,–,–,–
C/C=C(\C)CN1CCN(c2ccccc2F)CC1,–,23234,–,–,–
CCOC(=O)c1c(-c2ccc(C)o2)csc1NC(=S)NC(=O)N(C)C,–,18614,–,–,–
O=C1c2ccccc2S(=O)(=O)N1CC(O)Cn1ccc2ccccc21 (stereo not drawn),–,22501,156,–,–
O=C(NNC(=O)c1ccccc1Br)c1ccc(SCC2CCCO2)c([N+](=O)[O-])c1 (stereo not drawn),–,21390,–,–,–
Cc1cc(NC(=O)/C(C#N)=C\c2ccc(-c3ccc(SC(F)F)cc3)o2)n(-c2ccccc2)n1,–,–,–,432,–
CSc1ccc(/C=C/C(=O)OCC(=O)N2CCN(c3ccccc3)CC2)cc1,–,–,–,–,–
Cc1cc(=O)n2[nH]c(-c3ccco3)nc2n1,–,–,–,–,–
CCOC(=O)c1c(NC(=O)COC(=O)c2ccccn2)sc(C(=O)N(C)C)c1C,–,?,–,–,–
O=C(c1cccs1)N1CCN(Cc2nc(-c3ccccc3)no2)CC1,–,–,–,–,–
O=C(CSc1nc(-c2ccccc2)nc2ccccc12)Nc1nccs1,–,–,–,136,–
Clc1ccc(/C=N/NC2=Nc3cccc4cccc2c34)cc1,–,–,–,–,–
Cc1cccn2c(=O)nc(SCC(=O)N3CCC(Cc4ccccc4)CC3)nc12,–,?,–,–,–
O=C(NCc1ccc2c(c1)OCO2)c1cc(-n2cnnc2)ccc1Cl,–,19482,–,–,–
COCCN1C(=O)COc2ccccc2C1C(=O)NCc1ccccc1 (stereo not drawn),–,–,–,·,–
CCOC(=O)c1cc2c(c(CCO)n1)[C@@H](CCO)N(S(=O)(=O)C(C)(C)C)C2,–,–,–,–,–
CC1CN(C(=O)COC(=O)CSc2ccc([N+](=O)[O-])cc2)CC(C)O1 (stereo not drawn),·,·,·,–,·
O=S(=O)(c1ccc(NC(=S)N/N=C/c2c3ccccc3cc3ccccc23)cc1)N1CCOCC1,–,–,33,–,–
O=C(Nc1ccc(C(O)c2ccccc2)cc1)[C@@H]1O[C@H](CO)[C@@H](O)[C@H]1O (stereo partly drawn),–,–,–,·,–
COC(=O)c1sccc1NC(=O)c1c(F)c(F)c(F)c(F)c1F,–,–,–,–,–
SMILES,BoNT F protease,Autofluor counter,BoNT A protease,MazEF act,Anthrax LF prot
CN(C)c1nc2ccc(OCCN3CCCCC3)cc2s1,–,23663,–,–,–
O=C(C[n+]1cc(Br)cc2ccccc21)c1ccccc1,–,–,100,–,46
CCCCN(Cc1ccc(C(=O)N[C@H](C(=O)O)C(C)C)cc1)C(=O)C(c1ccccc1)c1ccccc1,–,–,–,–,–
CCc1nc(N)c(C#N)c(-c2cccnc2)c1C,–,17121,–,–,–
CCc1nc2ccc(C(=O)Nc3cccc(OCC(=O)N(C)C)c3)cn2c1N(CC)CCOC,–,–,–,·,–
N#C/C(=C/c1ccc(N2CCCCCC2)o1)c1ccc(Cl)cc1,–,22830,–,–,–
CCOC(=O)Cn1c(=O)c(-c2ccccc2NCc2ccccc2)nc2ccccc21,–,–,–,61.2,–
Cc1ccc(S(=O)(=O)N2CCC(C(=O)N3CCC[C@H]3C(=O)NCc3ccco3)CC2)cc1,–,16928,–,–,–
CCOC(=O)CSc1nc2c(c(=O)[nH]c(=O)n2C)n1CCCc1ccccc1,–,22767,–,–,–
C=CCn1c(=NC(=O)c2ccc(S(=O)(=O)N3CCc4ccccc4C3)cc2)sc2cc(S(N)(=O)=O)ccc21,–,–,–,–,–
COc1ccccc1N1CCN(S(=O)(=O)c2ccccc2)CC1,–,19619,–,–,–
CCOC(=O)Cn1c(S(=O)(=O)Cc2ccc(F)cc2)nc(-c2ccccc2)c1-c1ccccc1,–,16161,?,–,–
COc1ccc(NC(=O)c2cccc(OC(F)F)c2)cc1Cl,–,23117,?,–,–
CN(C)S(=O)(=O)c1cc(C(=O)Nc2ccccc2C(=O)NC2CC2)ccc1Cl,–,?,–,–,–
O=c1[nH]c2ccc(S(=O)(=O)Nc3ccccc3O)cc2[nH]1,–,–,–,–,–
CCCS(=O)(=O)NC(=O)C1(C)CCN(C(=O)c2cccs2)C1 (stereo not drawn),–,–,–,·,–
CC(C)(C)OC(=O)N1CCCC(C(=O)Nc2cccc(C(=O)N3CCOCC3)c2)C1 (stereo not drawn),–,–,–,–,–
CN(Cc1cc(=O)[nH]c2ccccc12)C(=O)c1ccccc1,–,19977,–,–,–
Cc1nc(NC(=O)/C=C/c2ccccc2)sc1C(=O)Nc1ccc(Cl)cc1,–,23690,–,–,–
CC(NC(=O)c1ccc2c(c1)OCCO2)C(=O)O (stereo not drawn),–,–,–,–,–
Cc1ccc(-c2noc(CCC(=O)NCc3ccco3)n2)cc1,–,19424,–,–,–
O=C(C(=Cc1ccc(O)cc1)c1ccccc1)c1ccccc1,–,–,–,·,–
O=[N+]([O-])c1cccc(CN(CCO)Cc2ccccc2)c1,–,16829,–,–,–
CCCNC(=O)C1CN(S(=O)(=O)c2ccccc2)CCN1S(=O)(=O)c1ccccc1 (stereo not drawn),–,–,–,–,–
O=C(CC[C@H]1O[C@@H](n2cnc3c(NC(=O)c4ccccc4)ncnc32)[C@H](O)[C@@H]1O)N[C@@H](CO)c1ccccc1,–,–,–,·,–
SMILES,BoNT F protease,Autofluor counter,BoNT A protease,MazEF act,Anthrax LF prot
COc1cccc(C(=O)Nc2ccc(-n3nncc3C(C)(C)C)cc2)c1,–,–,–,–,–
CN(CCCn1ccc(N)nc1=O)Cc1ccco1,–,–,–,–,–
CCCCN1C(=O)c2ccccc2C1C(=O)NC1CCCC1 (stereo not drawn),–,22700,–,–,–
COc1cc(Cl)ccc1OC1(C)CCN(Cc2cccc(OC)c2OC)C1 (stereo not drawn),–,–,–,·,–
CCCc1cc(=O)[nH]c(SCc2cccc(C)c2)n1,–,23596,?,–,–
Clc1cccc(CNc2ccn3nc(-c4ccccc4Cl)cc3n2)c1,–,–,–,·,–
OCC[C@@H]1C[C@H](O)[C@@H](O)[C@]2(OCc3ccc4ccccc4c32)O1,–,–,–,–,–
Cc1nc2ccc(Br)cc2c(=O)n1Cc1cccs1,–,–,–,–,–
CC(C)Oc1ccc(C(CC(=O)NCc2ccco2)c2ccccc2)cc1 (stereo not drawn),–,16645,–,–,–
